Common to all, as to experiment: glycan array binding signal (z-score within array); higher = stronger binding
Details in all cases: glycan notation: IUPAC condensed, linker removed

In assay [1] the test system is Neu5Ac(a2-3)Gal(b1-4)GlcNAc(b1-3)Gal(b1-4)GlcNAc(b1-2)Man(a1-3)[Neu5Ac(a2-3)Gal(b1-4)GlcNAc(b1-3)Gal(b1-4)GlcNAc(b1-2)Man(a1-6)]Man(b1-4)GlcNAc(b1-4)GlcNAc. Put shortly:
(§1)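 Arrays were curated from the Consortium for Functional Glycomics database, 3228 in total, and kept only where the protein sequence was available. Binding is expressed as a within-array Z-score. This score was averaged across arrays of the same protein sequence at different concentrations or buffers and across linkers, and negative values can be read as non-binding.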

Assay [2] deals with Neu5Ac(a2-3)Gal(b1-4)GlcNAc(b1-3)Gal(b1-4)GlcNAc(b1-3)Gal(b1-4)GlcNAc(b1-2)Man(a1-3)[Neu5Ac(a2-3)Gal(b1-4)GlcNAc(b1-3)Gal(b1-4)GlcNAc(b1-3)Gal(b1-4)GlcNAc(b1-2)Man(a1-6)]GalNAc. Put shortly: as §1
Assay [3] concerns Neu5Ac(a2-3)Gal(b1-4)GlcNAc(b1-3)Gal(b1-4)GlcNAc(b1-3)GalNAc. Put shortly:
as §1

The subject of assay [4] is Neu5Ac(a2-3)Gal(b1-4)GlcNAc(b1-6)[Gal(b1-3)]GalNAc. The essentials:
as §1

Assay [5] concerns Neu5Ac(a2-3)Gal(b1-4)[Fuc(a1-3)]GlcNAc(b1-3)Gal(b1-4)[Fuc(a1-3)]GlcNAc(b1-3)Gal(b1-4)[Fuc(a1-3)]GlcNAc. Put shortly:
as §1

The test system of assay [6] is Neu5Ac(a2-3)Gal(b1-4)GlcNAc(b1-3)Gal(b1-4)GlcNAc(b1-3)Gal(b1-4)GlcNAc. Put shortly: as §1
Assay [7] relates to Neu5Ac(a2-3)Gal(b1-4)GlcNAc(b1-3)GalNAc. The essentials: as §1
Assay [8] has as its system Neu5Ac(a2-3)Gal(b1-4)[Fuc(a1-3)]GlcNAc. Put shortly:
as §1

The test system of assay [9] is Neu5Ac(a2-3)Gal(b1-4)GlcNAc(b1-3)Gal(b1-4)[Fuc(a1-3)]GlcNAc. The essentials:
as §1

The subject of assay [10] is Neu5Ac(a2-3)Gal(b1-4)GlcNAc(b1-6)GalNAc. The essentials: as §1
For assay [11], the system named is Neu5Ac(a2-3)Gal(b1-4)GlcNAc6S. The essentials: as §1
For assay [12], the system named is Neu5Ac(a2-3)Gal(b1-4)[Fuc(a1-3)]GlcNAc(b1-3)Gal(b1-4)GlcNAc. Put shortly: as §1
Assay [13] deals with Neu5Ac(a2-3)Gal(b1-4)GlcNAc(b1-3)Gal. The essentials:
as §1

In assay [14] the test system is Neu5Ac(a2-3)Gal(b1-4)[Fuc(a1-3)]GlcNAc(b1-3)GalNAc. Put shortly:
as §1

The subject of assay [15] is Neu5Ac(a2-3)Gal(b1-4)GlcNAc. The essentials: as §1
The test system of assay [16] is Neu5Ac(a2-3)Gal(b1-4)[Fuc(a1-3)]GlcNAc(b1-3)Gal(b1-4)[Fuc(a1-3)]GlcNAc(b1-3)Gal(b1-4)Glc. Put shortly:
as §1

Assay [17] has as its system Neu5Ac(a2-3)Gal(b1-4)[Fuc(a1-3)]GlcNAc6S(b1-3)Gal(b1-4)Glc. The essentials: as §1
Assay [18] concerns Neu5Ac(a2-3)Gal(b1-4)[Fuc(a1-3)]GlcNAc(b1-6)[Gal(b1-3)]GalNAc. Put shortly:
as §1

Shown is part of a subset that was picked to be rich in the strongest signals.

On to “AgI/II Vhelical-GFP (Streptococcus mutans)”, for which the “glycan array binding signal (z-score)” value is 1.8 in assay [1]; -0.031 in assay [2]; 0.5 in [3]; -0.273 in [4]; -0.178 in assay [5].

Consider “SiiE (Salmonella typhimurium), A0A0H3NVH0”, for which the “glycan array binding signal (z-score)” value in assay [6] is -0.456; in [7] it was -1.98; in [8], 0.224.

As for BambL (Burhholderia ambifaria), Q0B4G1, the “glycan array binding signal (z-score)” value in assay [6] was -0.313.

Regarding LcI (Legionella pneumophila), the “glycan array binding signal (z-score)” value in assay [9] was -0.717; in assay [10] it was 3.79; in assay [11] it was -0.956; in [12] it was 0.401.

Take “SpGH101 (Streptococcus pneumoniae), Q8DR60”: the “glycan array binding signal (z-score)” value in assay [13] is -0.209; in assay [14], 1.68.

Turning to Wza (Escherichia coli), P0A930, the figures for the “glycan array binding signal (z-score)” value in [13] and in [14] were 2.81 and 1.12, respectively.

Take Epa22: the “glycan array binding signal (z-score)” value in assay [11] was 0.274; in assay [15] it was 0.352.

For the substance MIC3-MAR5 (Eimeria tenella), B6VCV4, the “glycan array binding signal (z-score)” value in assay [16] is 0.92; in assay [17], 2.08.

AgI/IIC123-GFP (Streptococcus mutans): the “glycan array binding signal (z-score)” value in assay [18] is 0.09.

Consider MIC3-MAR1b (Eimeria tenella), B6VCV4, for which, in assay [8], the “glycan array binding signal (z-score)” value is -0.346.

The values above are taken from the supplement of paper PMC8728848.
